Assay results taken from PubChem BioAssay (Tox21).
“And” between values parts separate entries of the source, which are not always exact repeats. Equal entries are not always repeated. Results filed as inconclusive are left out. The source made the active and inactive calls. Calls follow the shape of the full dose curve.

Assay: qHTS assay for small molecules that induce genotoxicity in human embryonic kidney cells expressing luciferase-tagged ATAD5 - cell viability (AID 651634); also: nearly all actives have a fitted effect of over 25% in size
Conditions: HEK293T ATAD5-luc cells viability, CellTiter-Fluor, 15.5 h; series mostly up to 83.3 µM; activity, negative = cytotoxicity: at the top concentration
Text: National Center for Advancing Translational Sciences [NCATS]
NIH Chemical Genomics Center [NCGC]
U.S. Environmental Protection Agency [EPA]
National Institutes of Environmental Health Sciences [NIEHS]
National Toxicology Program [NTP]
U.S. Food and Drug Administration [FDA]
Enhanced Level of Genome Instability Gene 1 (ELG1; human ATAD5) protein levels increase in response to various types of DNA damage. Using a luciferase reporter-gene tagged with ElG1, a cell-based assay [developed by Kyungjae Myung, NHGRI, NIH] was used to measure the induction of ATAD5 in human embryonic kidney cells (HEK293T). So, increase in luciferase activity can be used to identify the compounds that cause genetic stress. In addition to genotoxicity, these cells were also used to test for cytotoxicity by measuring the protease activity within live cells.
Tox21 Assay Protocol Summary:
For cytotoxicity screening, 2,000 cells in 5 uL/well were dispensed into white, solid-bottom 1536-well plates using a Multidrop Combi (Thermo Scientific) dispenser. Following transfer of 23 nL compound or DMSO vehicle by a pin tool, the plates were incubated 15.5 hr at 37C and 5% CO2. 1 ul CellTiter-Fluor reagent (Promega, Madison, WI) was then added to each plate and following 30 min incubation at 37C, fluorescence intensity was quantified on a ViewLux CCD-based plate reader.
% is scaled to controls: 0 for no effect and ±100 for the full control effect; potency is read from the fitted curve at half-maximal effect.

SMILES | activity, negative = cytotoxicity | Potency
C=CCOC(=O)C(C)(C)OC(=O)c1cc(-n2c(=O)cc(C(F)(F)F)n(C)c2=O)ccc1Cl | -3.96% (inactive) | –
O=S(=O)(Cl)Cl | 19.1% (inactive) | –
CCCCCCCCn1sccc1=O | – | 54.6 µM (active)
O=C([O-])c1ccccn1.O=C([O-])c1ccccn1.O=C([O-])c1ccccn1.[Cr+3] | 4.7% (inactive) | –
CC(O)CN1CCN(CC(=O)[O-])CCN(CC(=O)[O-])CCN(CC(=O)[O-])CC1.[Gd+3] (stereo not given) | – | inactive
C=CCOCC1CO1 (stereo not given) | -4.34% (inactive) | –
Clc1ccccc1 | 1.93% (inactive) | –
COCc1cnc(C2=NC(C)(C(C)C)C(=O)N2)c(C(=O)O)c1 (stereo not given) | 17.5% (inactive) | –
CCCN(CCC)c1c([N+](=O)[O-])cc(C(C)C)cc1[N+](=O)[O-] | – | inactive
C=CCc1ccccc1O | 13.5% (inactive) | –
CC(C)(C)OOC(C)(C)CCC(C)(C)OOC(C)(C)C | 5.04% (inactive) | –
COc1ccc2c(c1OC)C(=O)O[C@H]2[C@@H]1c2cc3c(cc2CCN1C)OCO3 | -2.88% (inactive) | –
C=C(C)C(=O)OCCCCOC(=O)C(=C)C | 11.5% (inactive) | –
C1CCNCC1 | -5.95% [at 95.3 µM] (inactive) | –
O=C(Cc1ccccc1)c1ccccc1 | 26.8% (inactive) | –
C[N+]1(CCC(C(N)=O)(c2ccccc2)c2ccccc2)CCCCC1 | 11.6% (inactive) | –
CCCCCCCCCCCC[N+](C)(C)CCOc1ccccc1 | – | 29.8 µM (active) and 61.1 µM (active)
C=CC(=O)OCC | 4.89% [at 95.3 µM] (inactive) | –
O=P(OCC(Br)CBr)(OCC(Br)CBr)OCC(Br)CBr (stereo not given) | -14.8% [at 95.3 µM] (inactive) | –
O=C(NCNC(=O)NC1C(=O)NC(=O)N1CO)NC1C(=O)NC(=O)N1CO (stereo not given) | – | inactive

SMILES | activity, negative = cytotoxicity | Potency
NC(=O)CF | 17.4% (inactive) | –
Nc1ccc2c(c1)Cc1ccccc1-2 | 21.8% (inactive) | –
CCC1(C2=NCCN2)Cc2ccccc2O1 (stereo not given) | -25.8% (inactive) | –
CC[N+]1(CCOC(=O)C(O)(c2ccccc2)c2ccccc2)CCCCC1 | 9.41% (inactive) | –
CC(C)(C)NCC(O)c1ccccc1Cl (stereo not given) | 14.3% (inactive) | –
COC(=O)C1(O)c2ccccc2-c2ccccc21 | 7.55% (inactive) | –
CCOP(=S)(OCC)Oc1ccc(S(C)=O)cc1 (stereo not given) | 12.3% (inactive) | –
CCCCCCCCCCCCCCCl | 18.3% [at 95.3 µM] (inactive) | –
CC(C)(C)CC(C)(C)c1ccc(O)cc1 | – | 61.1 µM (active)
CCCC(C)(COC(N)=O)COC(=O)NC(C)C (stereo not given) | – | inactive
NP(N)(=O)NC(=O)c1ccc(F)cc1 | 7.58% (inactive) | –
CCCN(CCOc1c(Cl)cc(Cl)cc1Cl)C(=O)n1ccnc1 | – | inactive
CCC(C)(C)c1ccc(O)c(C(C)(C)CC)c1 | – | 53.9 µM (active)
C[CH2][Hg][S]c1ccccc1C(=O)O | – | 11.9 µM (active) and 27.3 µM (active)
Oc1cccc(Cl)c1 | 16.7% (inactive) | –
O=C(O)COc1cc(Cl)c(Cl)cc1Cl | – | inactive
Cc1nc(N(C)C)nc(OC(=O)N(C)C)c1C | 8.61% (inactive) | –
CN(C)C(=O)Nc1cccc(OC(=O)NC(C)(C)C)c1 | -6.06% (inactive) | –
CC(C)CCCCCCCOC(=O)c1ccccc1C(=O)OCCCCCCCC(C)C | 10.9% (inactive) | –
CCCCC(CC)COC(=O)c1c(Br)c(Br)c(Br)c(Br)c1C(=O)OCC(CC)CCCC (stereo not given) | 15.6% (inactive) | –
